According to PubChem BioAssay AID1159580 (chemical genetic matrix, 2015):
Out of some 5,500 compounds screened, about 2,000 (36%) were called active. Another 18% or so got no clear call; they are omitted. No stated cut-off is given here; in the data, active means normalized growth mostly below about 0.91 (no sharp cut-off); inconclusive means no clear call, values can overlap the other calls; inactive means mostly above about 0.92. This is one part of the list.

Assay: chemical genetic growth profiling, strain panel (AID 1159580);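 further: tested at 20 µM; growth read once vehicle control cultures reached saturation at 30 °C; 1 = growth at the plate median or of vehicle wells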
Conditions: growth OD

Measured: normalized growth

O=C(Nc1ccc(C(F)(F)F)cc1)Nc1ccccc1C(=O)O
inactive: S. cerevisiae deletion strains, locus YAL013W, strain DEP1, stronger effect = lower value 0.975 | S. cerevisiae deletion strains, locus YBR229C, strain ROT2, stronger effect = lower value 0.993 | S. cerevisiae deletion strains, locus YCL061C, strain MRC1, stronger effect = lower value 0.967 | S. cerevisiae deletion strains, locus YDL101C, strain DUN1, stronger effect = lower value 0.994 | S. cerevisiae deletion strains, locus YDL134C, strain PPH21, stronger effect = lower value 0.989 | S. cerevisiae deletion strains, locus YDR150W, strain NUM1, stronger effect = lower value 0.972 | S. cerevisiae deletion strains, locus YEL061C, strain CIN8, stronger effect = lower value 1.01 | S. cerevisiae deletion strains, locus YGR078C, strain PAC10, stronger effect = lower value 0.984 | S. cerevisiae deletion strains, locus YGR229C, strain SMI1, stronger effect = lower value 0.975 | S. cerevisiae deletion strains, locus YHR030C, strain SLT2, stronger effect = lower value 0.99 | S. cerevisiae deletion strains, locus YHR087W, strain rtc3, stronger effect = lower value 0.994 | S. cerevisiae deletion strains, locus YJR043C, strain POL32, stronger effect = lower value 0.981 | S. cerevisiae deletion strains, locus YJR075W, strain HOC1, stronger effect = lower value 0.979 | S. cerevisiae deletion strains, locus YKL190W, strain CNB1, stronger effect = lower value 0.989 | S. cerevisiae deletion strains, locus YLR039C, strain RIC1, stronger effect = lower value 1.01 | S. cerevisiae deletion strains, locus YLR058C, strain SHM2 (second series), stronger effect = lower value 0.979 | S. cerevisiae deletion strains, locus YLR085C, strain ARP6, stronger effect = lower value 1 | S. cerevisiae deletion strains, locus YLR262C, strain YPT6, stronger effect = lower value 0.935 | S. cerevisiae deletion strains, locus YML094W, strain GIM5, stronger effect = lower value 1 | S. cerevisiae deletion strains, locus YMR219W, strain ESC1, stronger effect = lower value 0.971 | S. cerevisiae deletion strains, locus YMR263W, strain SAP30, stronger effect = lower value 0.991 | S. cerevisiae deletion strains, locus YNL153C, strain GIM3, stronger effect = lower value 0.977 | S. cerevisiae deletion strains, locus YNL298W, strain CLA4 (second series), stronger effect = lower value 0.96 | S. cerevisiae deletion strains, locus YNL322C, strain KRE1, stronger effect = lower value 0.971 | S. cerevisiae deletion strains, locus YNR030W, strain Alg12, stronger effect = lower value 1 | S. cerevisiae deletion strains, locus YOL006C, strain TOP1, stronger effect = lower value 0.939 | S. cerevisiae deletion strains, locus YPL055C, strain LGE1, stronger effect = lower value 0.996 | S. cerevisiae deletion strains, locus YPL241C, strain CIN2, stronger effect = lower value 0.977 | S. cerevisiae deletion strains, locus YPR135W, strain CTF4, stronger effect = lower value 0.949 | S. cerevisiae strains, strain wild type, stronger effect = lower value 0.968
